Test systems include DU-145 prostate; K-562 leukemia; MALME-3M melanoma; MDA-MB-231 breast; RXF 393 renal; SF-268 CNS; SF-295 CNS; SF-539 CNS; UACC-257 melanoma; M14 melanoma; HCT-15 colon; HT29 colon; SNB-75 CNS; U251 CNS; PC-3 prostate; SK-MEL-5 melanoma; UACC-62 melanoma; LOX IMVI melanoma; SK-MEL-28 melanoma; SNB-19 CNS.
Assay in all cases: NCI-60 one-dose screen, 48 h (100 = growth as untreated, 0 = no growth, -100 = all killed)
What all share (settings): 10 µM

Compounds without any hit were thinned out: in the full panel of roughly 83,000, 20% have a hit.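 For each line, cells grew in 96-well plates with the test compound present at a single concentration for 48 hours.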 A number with no mark means an inactive call. Activity calls are given as the source filed them. How the source made its calls: active means growth percent below 10; inactive means the rest.

As for `CN(C)c1ccc2c(c1)OC(N)=C(C#N)C2c1ccc2c(c1)CCCN2C` (configuration not stated), the growth in the test with DU-145 prostate was 25.7%; in the test with K-562 leukemia it was 16.5%; in the test with MALME-3M melanoma it was 67.8%; in the test with MDA-MB-231 breast, 38.6%; in the test with RXF 393 renal, 8.31% (active); in the test on SF-268 CNS, 49.4%. Besides, the growth in the test on SF-295 CNS was -14.4% (active); with SF-539 CNS, -2.99% (active); with UACC-257 melanoma it was 54.7%; in the test on M14 melanoma, 2.75% (active); in the test on HCT-15 colon it was 15.8%; with HT29 colon, 10.5%. Further, the growth in the test with SNB-75 CNS was 42.7%; in the test on U251 CNS, 19.5%; in the test with PC-3 prostate, 27.3%; in the test on SK-MEL-5 melanoma, 21.4%; in the test on UACC-62 melanoma it was 34.4%; in the test with LOX IMVI melanoma, 42%. In addition, the growth in the test with SK-MEL-28 melanoma was 61.5%.

Regarding `COc1ccc(-c2nc(NC(=O)CS(=O)(=O)c3ccc(F)cc3)sc2C)cc1`, the growth is 79% in the test with DU-145 prostate; 26.4% with K-562 leukemia; 55.2% with MALME-3M melanoma; -37.1% (active) in the test on MDA-MB-231 breast; 14.4% in the test on RXF 393 renal; 65.3% in the test on SF-268 CNS. The growth is 25.1% with SF-295 CNS; 73.6% in the test on SF-539 CNS; 65.1% with UACC-257 melanoma; 44% in the test on M14 melanoma; 18.7% in the test on HCT-15 colon; 4.71% (active) with HT29 colon. Besides, the growth was 79.6% in the test with SNB-75 CNS; 47.8% with U251 CNS; 44.1% in the test on PC-3 prostate; 35.9% in the test on SK-MEL-5 melanoma; 74.9% with UACC-62 melanoma; 51.6% with LOX IMVI melanoma. Besides, the growth in the test with SK-MEL-28 melanoma is 88.5%.

With `COc1ccc(-c2cc(/C=C/C(=O)c3ccc(N)cc3)[nH]n2)cc1OC`, the growth with DU-145 prostate is 22.8%; in the test with K-562 leukemia it was 24.4%; with MALME-3M melanoma it was 109%; with MDA-MB-231 breast, 38.8%; in the test on RXF 393 renal, 21.2%; with SF-268 CNS, 18.8%. Further, the growth in the test with SF-295 CNS is 41%; with SF-539 CNS, 7.79% (active); in the test on UACC-257 melanoma it was 126%; with M14 melanoma, 84.4%; in the test on HCT-15 colon, 26%; in the test on HT29 colon, 22.6%. In addition, the growth in the test with SNB-75 CNS is 36.8%; with U251 CNS, 28.5%; in the test on PC-3 prostate, 41.8%; in the test on SK-MEL-5 melanoma, 63.4%; in the test on UACC-62 melanoma, 71.2%; in the test on LOX IMVI melanoma it was -45.5% (active). Also, the growth with SK-MEL-28 melanoma was 41.9%.

As to `c1ccc(OCCC[P+](c2ccccc2)(c2ccccc2)c2ccccc2)cc1`, the growth in the test on DU-145 prostate was 21.4%; in the test on K-562 leukemia, 1.76% (active); with MALME-3M melanoma it was 16.5%; with MDA-MB-231 breast it was 11.9%; in the test with RXF 393 renal it was 31.6%; in the test on SF-268 CNS it was 18%. Also, the growth is -30.7% (active) in the test with SF-295 CNS; 13.6% in the test with SF-539 CNS; -10.9% (active) with UACC-257 melanoma; 14.1% with M14 melanoma; 84.7% in the test on HCT-15 colon; 4.29% (active) in the test on HT29 colon. The growth in the test with SNB-75 CNS was -5.17% (active); with U251 CNS it was 8.33% (active); in the test with PC-3 prostate it was -0.485% (active); in the test on SK-MEL-5 melanoma, -69.2% (active); in the test on UACC-62 melanoma it was 14.6%; in the test with LOX IMVI melanoma, 2.53% (active). Moreover, in the test with SK-MEL-28 melanoma, the growth was 26%.

For `COc1ccc(CCc2nc3cc(-c4c(C)noc4C)ccc3n2CCN2CCOCC2)cc1`, the growth in the test on DU-145 prostate is 80.1%; in the test on K-562 leukemia it was 13.7%; in the test on MALME-3M melanoma, -37.4% (active); in the test with MDA-MB-231 breast it was 81.7%; in the test with RXF 393 renal, 70.1%; in the test with SF-268 CNS it was 50.4%. Besides, the growth in the test on SF-295 CNS is -35% (active); with SF-539 CNS it was 90.4%; in the test with UACC-257 melanoma, 12.9%; in the test with M14 melanoma it was 20.6%; in the test on HCT-15 colon, 52.8%; in the test on HT29 colon, 12.8%. Moreover, the growth in the test on SNB-75 CNS was 27.8%; with SNB-19 CNS it was 48.9%; with U251 CNS, 17%; in the test with SK-MEL-5 melanoma it was -0.324% (active); in the test on UACC-62 melanoma it was 20%; in the test on LOX IMVI melanoma, 50.2%. In addition, the growth with SK-MEL-28 melanoma is 33.6%.

On to `c1ccc(CNc2nc(Nc3ccc(-c4nc5ccccc5[nH]4)cc3)c3cn[nH]c3n2)cc1`, for which the growth with DU-145 prostate is 25.5%; with K-562 leukemia, -17% (active); with MALME-3M melanoma, -23.5% (active); in the test on MDA-MB-231 breast, -11.1% (active); in the test with RXF 393 renal, -68.3% (active); in the test with SF-268 CNS, 22.1%. Further, the growth was -44.5% (active) in the test with SF-295 CNS; 1.69% (active) with SF-539 CNS; -33.3% (active) with UACC-257 melanoma; -34.6% (active) with M14 melanoma; 0.22% (active) with HCT-15 colon; -13.9% (active) in the test on HT29 colon. Moreover, the growth with SNB-75 CNS is 33%; in the test with U251 CNS it was -19.8% (active); in the test with PC-3 prostate it was 11.8%; with SK-MEL-5 melanoma, -96.4% (active); in the test on UACC-62 melanoma, -40.9% (active); with LOX IMVI melanoma it was -42.1% (active). The growth with SK-MEL-28 melanoma was -8.67% (active).

For `Nc1ccc(C2=CC(c3ccc(Cl)cc3)N3C=CSC3=N2)cc1` (configuration not stated), the growth was -44.6% (active) in the test on DU-145 prostate; 3.22% (active) in the test on K-562 leukemia; -82.8% (active) in the test on MALME-3M melanoma; -14.4% (active) in the test on MDA-MB-231 breast; -93.1% (active) in the test with RXF 393 renal; -41.9% (active) in the test on SF-268 CNS. Also, the growth was -0.33% (active) in the test on SF-295 CNS; -55.8% (active) in the test on SF-539 CNS; -78.1% (active) with UACC-257 melanoma; -71.1% (active) in the test on M14 melanoma; -57.7% (active) in the test on HCT-15 colon; -42.9% (active) in the test with HT29 colon. The growth in the test on SNB-75 CNS was -15.6% (active); with U251 CNS it was -83.5% (active); in the test with PC-3 prostate, -28.1% (active); in the test with SK-MEL-5 melanoma, -97.6% (active); in the test on UACC-62 melanoma, -67.1% (active); with LOX IMVI melanoma, -83.3% (active). Also, the growth with SK-MEL-28 melanoma is -89.7% (active).

Take `COC(=O)[C@]12CC[C@@H](C)[C@H](C)[C@@H]1C1=CC[C@@H]3[C@@]4(C)C/C(=N\O)[C@H](O)[C@@]5(C)COC(=C45)C[C@@]3(C)[C@]1(C)CC2`: the growth was -94.8% (active) in the test on DU-145 prostate; -58.4% (active) in the test with K-562 leukemia; -71.1% (active) in the test on MALME-3M melanoma; -59.3% (active) with MDA-MB-231 breast; -73.4% (active) in the test with RXF 393 renal; -78.6% (active) with SF-268 CNS. Moreover, the growth is -88.5% (active) with SF-295 CNS; -75.2% (active) in the test with SF-539 CNS; -90.5% (active) in the test with UACC-257 melanoma; -82.3% (active) in the test with M14 melanoma; -92.7% (active) in the test on HCT-15 colon; -92.9% (active) in the test on HT29 colon. Also, the growth with SNB-75 CNS is -87.8% (active); in the test with SNB-19 CNS it was -66.2% (active); with U251 CNS, -96.4% (active); in the test with SK-MEL-5 melanoma it was -97.7% (active); with UACC-62 melanoma, -57.6% (active); with LOX IMVI melanoma it was -71.6% (active). In the test with SK-MEL-28 melanoma, the growth is -60.3% (active).

The record behind these values is PubChem BioAssay (NCI).
